Measured values: PubChem BioAssay (NCI)
The panel holds about 83,000 compounds, 20% with a hit somewhere; the sample as a whole holds those more often.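 Assay: single dose, 48 h. Readout: percent growth (0 = no net growth; negative = cell death). Active: <10.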 Values without a mark were called inactive. Activity calls are given as the source filed them.

What follows are compounds tested on U251 CNS (assay: NCI-60 one-dose screen, 48 h (100 = growth as untreated, 0 = no growth, -100 = all killed)). Conditions: 10 µM unless noted.

SMILES | growth
COC(=O)[C@]12CC[C@@H](C)[C@H](C)[C@@H]1C1=CC(=O)[C@@H]3[C@@]4(C)C[C@@H](OC(C)=O)[C@H](OC(C)=O)[C@@](C)(COC(C)=O)[C@@H]4C(=O)C[C@@]3(C)[C@]1(C)CC2 | 40.7%
COc1ccc(/C(=C\c2ccc3c(c2)OCO3)C(=O)Nc2nc3ccccc3s2)cc1OC | 97.9%
O=C1c2cccc3cccc(c23)C(=O)N1CC#Cc1ccc2c3c(cccc13)C(=O)N(CCO)C2=O | 93.1%
CCCCC/C(=C\c1ccccc1)C1OC(C)C(C)O1 (centres undefined) | 86.3%
COc1ccc2c(c1)c(-c1nc(-c3c[nH]c4ncccc34)cs1)cn2CCNC(=O)OC(C)(C)C | 69.1%
COc1ccc(C2c3ccccc3NC(=O)N2C2CCN(C)CC2)c(OC)c1 (centres undefined) | 100%
COc1cccc(-c2nn(-c3ccccc3)cc2-c2ccnc(NCCCNS(=O)(=O)c3ccc(Cl)cc3)c2)c1 | 35.5%
CC(CNc1nc(Nc2ccc(Cl)c(Cl)c2)nc(C(Cl)(Cl)Cl)n1)N(C)C (centres undefined) | -82.6% (active)
COc1ccc2c(c1)c1nc3cc(C)c(C)cc3nc1n2CCN(C)C | -85.8% (active)
Oc1cc(/C=C/c2nc(N3CCOCC3)c3cc(Cl)c(Cl)cc3n2)cc(O)c1O | 102%
COC(=O)CCCCCn1c2ccccc2c2c3c(c4c5ccccc5[nH]c4c21)C(=O)N(O)C3=O | 10.2%
NCCn1cc(-c2nc(-c3c[nH]c4ncccc34)cs2)c2ccccc21 | 91.5%
O=C1c2ccccc2NC(c2cn(-c3ccccc3)nc2-c2cccnc2)N1Cc1ccccc1 (centres undefined) | 93.6%
COc1cnc2c(c1)C(=O)c1c-2n(CCCNCCN2CCOCC2)c(=O)c2cc([N+](=O)[O-])ccc12 | -56.5% (active)
CCCCC[C@H]1C/C=C2/C(=O)C=C[C@@H]2C/C=C\CCCC(=O)O[C@@H](CCCCC)C/C=C2/C(=O)C=C[C@@H]2C/C=C\CCCC(=O)O1 | -94.3% (active)
COc1ccc2c(c1)c(-c1nc(-c3c[nH]c4ncccc34)cs1)cn2CCCN1CCCCC1 | -17.7% (active)
CCN(CC)CCCCCCNc1ccnc2cc(Cl)ccc12 | 85.3%
N#Cc1c(-c2ccc(O)cc2)c2c(N)nn(-c3ccccc3)c2[nH]c1=O | 103%
CC(C)(C)c1[nH]nc2c1C(c1cc3ccccc3[nH]c1=O)Nc1cc(C(=O)OCc3ccccc3)ccc1N2 (centres undefined) | 51.6%
c1cnc2[nH]cc(-c3csc(-c4cn(CCCN5CCCCC5)c5ccccc45)n3)c2c1 | 10.4%

SMILES | growth
COC(=O)[C@]12CC[C@@H](C)[C@H](C)[C@@H]1C1=CC[C@@H]3[C@@]4(C)CC(=O)[C@H](OC(=O)c5ccco5)[C@@]5(C)COC(=C45)C[C@@]3(C)[C@]1(C)CC2 | 24.9%
O=C1/C(=C\C(Cl)=C/c2ccc([N+](=O)[O-])cc2)SC(=S)N1CCc1ccc(O)cc1 | -88% (active)
O=c1c(CNc2ccc(S(=O)(=O)Nc3ncccn3)cc2)coc2ccccc12 | 93.3%
CCN(CC)CCCCCNc1cc(OC(=O)c2ccccc2)cc2cccnc12 | 98.2%
COc1cc2c(cc1-c1c(C)noc1C)ncc1nc(C3CC3)n([C@H](C)COC(F)F)c12 | 52.8%
COc1cc2nc(Cl)nc(Nc3cccc(C(=O)/C=C/c4ccc(F)cc4)c3)c2cc1OC | 32.6%
CN1CCN(CCOc2ccc(-c3cnc4c(-c5ccccc5F)cnn4c3)cc2)CC1 | 2.35% (active)
CN(C)CCCC1(c2ccc(F)cc2)OCc2cc(-c3ccc(C(F)(F)F)nc3)ccc21 (centres undefined) | 57.1%
Cn1cc(-c2nc(-c3c[nH]c4ncccc34)cs2)c2cc(Cl)ccc21 | 40%
CCC(CC)C(=O)OC(C)COc1ccc(C(C)(C)C)cc1 (centres undefined) | 90.1%
NCCNc1nc(-c2ccccc2)nc2nc(-c3ccccc3)oc12 | 70.3%
CCCCN1CCCCn2c1nc1c2c(=O)n(C)c(=O)n1C | 95%
CCc1nnc(NC(=O)c2ccoc2COc2ccccc2)s1 | 49.7%
CC1(C)C(=O)/C(=C\c2cccnc2)C[C@]2(C)[C@H]3CC[C@@H]4[C@@H](C(=O)/C=C/c5ccncc5)CC[C@@]4(C)[C@]3(C)CC[C@@H]12 | -7.74% (active)
N#C/C(=C\c1ccc(-c2ccc(Br)cc2)o1)c1nc(-c2ccco2)cs1 | 93.9%
C[C@H]1OC(=O)/C=C/[C@@H](O)[C@@H](O)CCCCCCCC[C@@H]1O | 90.2%
CC[C@]12C=CCN3CC[C@@]4(c5cc([C@H]6CCC(=O)N6)c(OC)cc5N(C)[C@H]4[C@@](O)(C(=O)OC)[C@@H]1OC(C)=O)[C@@H]32 | 98.3% [2.5 µM]
NC1=C(C/C(N)=N\O)C(c2ccccc2Cl)c2c(ccc3ccccc23)O1 (centres undefined) | 91.3%
Cn1cccc1/C=C1/SC(=S)N(CCc2ccc(O)cc2)C1=O | 41.8%
